Screening data: PubChem BioAssay, National Center for Advancing Translational Sciences (NCATS)
Rows were chosen to be rich in hits. Some 8.1% of all compounds tested hit in one or more screens of this group.
Sfp PPTase inh – qHTS Assay for Inhibitors of Bacillus subtilis Sfp phosphopantetheinyl transferase (PPTase); actives 3.5% (n = 310,000); Biochemical Sfp PPTase activity, qHTS; Potency, µM, actives largely listed as inhibitors; 4'-phosphopantetheinyl transferase ffp (Bacillus subtilis), Q9F4F7;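 also: the enzyme is Sfp with the accession as filed and its product quenches rhodamine fluorescence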
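Compounds were incubated with enzyme (final 15 nM) for 15 min at room temperature before substrate addition started the reaction. Fluorescence at 525 nm excitation, 598 nm emission was recorded immediately and after 30 minutes.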
ClpP mod – qHTS Assay for Activators of ClpP | ATP-dependent Clp protease proteolytic subunit (Bacillus subtilis (strain 168)), P80244 | purified B. subtilis ClpP, FRET peptide cleavage, 20 min | Potency, µM (series often up to 57.5 µM) | actives 1.9% (n = 340,000); active = well fitted falling curve with a large enough effect; inconclusive = small, poorly fitted or top-dose-only effect; inactive = no such curve, though single readings can be large or run the other way; also: the source files actives as falling curves though it sought activators and does not explain the sign; nearly all actives have a fitted effect of over 65% in size
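Purified B. subtilis ClpP, 10 microg/mL final in Tris/HCl pH8 with KCl, BSA, glycerol and Tween-20, cleaved an Abz/nitrotyrosine-quenched decapeptide. Fluorescence (ex 320, em 430) was read at 0 and 20 min at room temperature. Delta was normalized to 5.8 microM ADEP and DMSO/no-enzyme controls.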
Epigenetic reg – Quantitative High-Throughput Screen for Regulators of Epigenetic Control; murine LDR cells, GFP reporter derepression, 30 h; Potency, µM (series often up to 53.9 µM), usual class: activators; actives 0.2% (n = 280,000); also: nearly all actives have a fitted effect of over 60% in size
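GFP-positive cell count by laser-scanning cytometry (objects 20–120 um) after 30 h, 37 C compound exposure of murine LDR cells; reporter is CMV-GFP integrated at a silenced locus, inducible by HDAC or DNMT inhibitors.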
Gal4-VP16 FLuc – VP16 counterscreen qHTS for inhibitors of ROR gamma transcriptional activity; Drosophila S2 Gal4-VP16 UAS-luciferase, luminescence, 20 h; Potency, µM (highest dose often 53.6 µM), most hits filed as inhibitors; actives 3.5% (n = 310,000); AID 2546, 2010;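 also: Gal4-VP16 expression switched on by copper sulfate through the metallothionein promoter; nearly all actives have a fitted effect of over 50% in size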
RORgamma inh – qHTS for inhibitors of ROR gamma transcriptional activity. Potency, µM (highest dose often 53.6 µM), actives largely listed as inhibitors. Nuclear receptor ROR-gamma (Mus musculus), P51450. Drosophila S2 Gal4-RORgamma UAS-luciferase reporter, 20 h. actives 5.4% (n = 310,000); also: nearly all actives have a fitted effect of over 60% in size
Target sequence (P51450 whole entry, looked up, the tested form may be a part): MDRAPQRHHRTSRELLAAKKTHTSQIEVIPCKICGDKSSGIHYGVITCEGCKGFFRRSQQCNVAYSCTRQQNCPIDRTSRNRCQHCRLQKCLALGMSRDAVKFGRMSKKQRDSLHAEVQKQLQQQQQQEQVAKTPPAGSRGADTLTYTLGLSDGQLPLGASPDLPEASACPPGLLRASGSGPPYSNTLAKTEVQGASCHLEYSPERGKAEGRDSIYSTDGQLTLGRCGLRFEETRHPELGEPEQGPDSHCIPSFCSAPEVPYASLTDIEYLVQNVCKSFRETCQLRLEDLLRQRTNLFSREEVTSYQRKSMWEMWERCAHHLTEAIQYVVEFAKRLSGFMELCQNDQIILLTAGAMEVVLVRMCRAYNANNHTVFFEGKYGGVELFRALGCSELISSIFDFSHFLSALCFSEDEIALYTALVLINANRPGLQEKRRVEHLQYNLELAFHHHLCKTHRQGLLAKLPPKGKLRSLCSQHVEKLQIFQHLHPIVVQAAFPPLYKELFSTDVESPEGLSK
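Read-out: Photinus luciferase luminescence; inhibitors lower reporter signal. Insect Schneider cells with Gal4-ROR gamma fusion under metallothionein promoter, UAS reporter; 700 uM final copper sulfate induction, 20 hr, ambient temperature.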
PINK1 expr mod – A Quantitative High throughput Screen to Identify Chemical Modulators of PINK1 Expression. actives 0.2% (n = 410,000). AID 624263, 2012. PINK1 immunofluorescence, high-content cytometry, 24 h. Potency, µM (series often up to 76.6 µM), usual class: activators; active = well fitted activation curve with a large enough effect; inconclusive = small, poorly fitted or top-dose-only effect; cell line not stated here; also: nearly all actives have a fitted effect of over 65% in size
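Stable cell line treated 24 h with compounds at 5 concentrations (CCCP controls), then fixed and immunostained for PINK1 plus nuclear and cell stains; PINK1 immunofluorescence quantified by laser-scanning microplate cytometry.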
Of the large screens only hits and unclear results are named; the others gave an inactive call. Unless noted, calls follow the shape of the dose curve; as a rule, active = well fitted curve in the direction sought with a large enough effect; inconclusive = small, poorly fitted or top-dose-only effect, or another doubt; inactive = no such curve, though single readings can be large; an effect the other way counts as inactive or inconclusive.

CC(C)(C)c1ccc(OCC(=O)Nc2ccc(-c3nc4cccnc4o3)cc2)cc1	ClpP mod 12.6µM
Cc1ccc(N=Nc2ccc(O)cc2)c(Br)c1	Gal4-VP16 FLuc inconclusive, RORgamma inh 2.8µM (no result: Epigenetic reg)
COc1ccc(/C=N/n2cnc3c([nH]c4ccc(C)cc43)c2=O)cc1CN1CCCC1	Gal4-VP16 FLuc inconclusive, RORgamma inh inconclusive
Cc1nc(C(=O)NCC(=O)c2ccccc2)c(C(F)(F)F)o1	none (no result: ClpP mod)
C=CCn1c(Cc2ccc(OCC)cc2)nnc1SCC(N)=O	PINK1 expr mod inconclusive
COc1cccc(C(=O)CSc2nnc(-c3ccco3)n2CC2CCCO2)c1 (stereo not drawn)	none
COc1cc(/C=C2\NC(=S)N(C)C2=O)ccc1OCc1ccccc1F	Gal4-VP16 FLuc inconclusive, RORgamma inh 11µM (no result: Epigenetic reg)
COc1ccccc1N1CC(C(=O)Nc2nnc(SCc3ccccn3)s2)CC1=O (stereo not drawn)	none
CCN(C(=O)Cn1c(C(=O)OC)cc2oc3ccccc3c21)c1cccc(C)c1	none (no result: Sfp PPTase inh, Gal4-VP16 FLuc, RORgamma inh)
Cc1nn(C)c(-c2n[nH]c(=S)n2Cc2ccco2)c1Cl	Gal4-VP16 FLuc inconclusive, RORgamma inh inconclusive
CC(=O)NC(=S)Nc1sc2c(c1C#N)CCCCC2	Sfp PPTase inh 50µM, Gal4-VP16 FLuc 8.9µM, RORgamma inh 11µM
c1cncc(C(c2nnnn2C2CCCC2)N2CCCC2)c1 (stereo not drawn)	none
Cc1ccc(NC(=O)CCc2nc3cccnc3n2-c2ccccc2)cc1Cl	none (no result: Sfp PPTase inh, Gal4-VP16 FLuc, RORgamma inh)
CCN(N=O)c1ccc(/C=C2\C=Cc3ccccc32)cc1	none (no result: Sfp PPTase inh, Epigenetic reg, Gal4-VP16 FLuc, RORgamma inh)
CCOc1ccc(-n2c(CCc3ccccc3)n[nH]c2=S)cc1	Gal4-VP16 FLuc inconclusive, RORgamma inh inconclusive
Nc1c(C(=O)NCC2CCCO2)c2nc3ccccc3nc2n1-c1ccccc1 (stereo not drawn)	ClpP mod 16µM
Oc1[nH]c2ccccc2c1N=Nc1nc(Nc2ccccc2)nc(N2CCOCC2)n1	Sfp PPTase inh 16µM
CCN1CCc2c(sc(NC(=O)Nc3ccc(Cl)c(Cl)c3)c2C(N)=O)C1	Epigenetic reg inconclusive, PINK1 expr mod 14µM
COc1cccc(C(=O)N/N=C(/c2ccccc2)c2ccccn2)c1	Gal4-VP16 FLuc 0.14µM, RORgamma inh 0.1µM
COc1ccc(-c2nc3cc(C)ccc3cc2CN(C(=O)c2cc(C)nn2C)C2CC2)cc1OC	none (no result: Sfp PPTase inh, ClpP mod, Epigenetic reg, Gal4-VP16 FLuc, RORgamma inh)
Cc1oc2ncnc(N3CCOCC3)c2c1C(=O)Nc1ccc(Br)cc1F	none (no result: Sfp PPTase inh, Gal4-VP16 FLuc, RORgamma inh)
CCCCC(CC(O)COCCC)c1n[nH]c(=S)n1-c1ccccc1 (stereo not drawn)	Sfp PPTase inh inconclusive, Gal4-VP16 FLuc inconclusive, RORgamma inh 11µM (no result: ClpP mod)
COc1ccc2cc(C(c3nnnn3Cc3ccccc3)N3CCCCCC3)c(=O)[nH]c2c1 (stereo not drawn)	Sfp PPTase inh inconclusive
S=C(NCc1ccccc1)Nc1nccs1	Gal4-VP16 FLuc 1.26µM, RORgamma inh 0.891µM (no result: ClpP mod, Epigenetic reg)
Cc1ccc(S(=O)(=O)N(CC(=O)O)c2ccc(Cl)cc2)cc1	none (no result: Sfp PPTase inh, ClpP mod, Gal4-VP16 FLuc, RORgamma inh, PINK1 expr mod)
Cn1ncc([N+](=O)[O-])c1C(=O)Nc1ccn(Cc2ccccc2F)n1	none
COc1cccc(-c2nn(C)c3sc(C(=O)NCCc4cccc(C)c4)cc23)c1	none (no result: Sfp PPTase inh, Gal4-VP16 FLuc, RORgamma inh)
O=C(CSc1cccc2cccnc12)OCC(=O)c1ccccc1	ClpP mod 25µM, Epigenetic reg inconclusive, RORgamma inh inconclusive
CCOC(=O)C1CCN(C(=O)Nc2ccc3snnc3c2)CC1	RORgamma inh inconclusive
CCOC(=O)c1c(C)[nH]c(C)c1S(=O)(=O)N1CCCC(C(=O)NCc2cccc(OC)c2)C1 (stereo not drawn)	none (no result: Sfp PPTase inh, Gal4-VP16 FLuc, RORgamma inh)
CCOCCCNC(=O)CNC(=S)N(Cc1ccc(C)cc1)Cc1ccco1	Sfp PPTase inh 40µM (no result: ClpP mod)
N#Cc1ccccc1COc1ccc(/C=C/C(=O)O)cc1	Gal4-VP16 FLuc 0.71µM, RORgamma inh 0.18µM (no result: ClpP mod)
CN(Cc1ccccc1)C(=O)c1ccc(CSc2nc3cccnc3n2Cc2ccccc2F)cc1	none (no result: Sfp PPTase inh, Gal4-VP16 FLuc, RORgamma inh)
